Measured potencies and affinities stand elsewhere. Records with an inconclusive call do not appear. Active and inactive are the calls of the source. No rule for the calls is given here.

Here are results for 2 molecules from PubChem BioAssay AID540255 (Broad Institute, 2011).

The assay can be described thus: inhibitors of control reporter signal in H4 cells – cell-based, plate reader, dry powder samples, counter-screen for prion reporter project, dose response (AID 540255). In general terms: Counterscreens check selectivity or assay interference.

Take `Cc1cccc(C(=O)O/N=C(\N)c2ccccn2)c1`: the call was inactive.

Regarding `COc1ccc(N=CC2=C(O)c3ccccc3C2=O)c(OC)c1`, the call was inactive.
